# Assay results as given in the supplement of paper PMC12636033.
# ± gives the standard deviation of the averaged measurements. Whole data set: some 33,000 sequences, median “E-score (rank enrichment, -0.5 to 0.5)” near -0.0075, cut for the highest 2% near 0.23. This excerpt belongs to a sample that is enriched for the highest values.
# System: WT Max(13-93) synthetic (M65Nle)
# Assay: PBM 8-mer E-score (E-score (rank enrichment, -0.5 to 0.5)); higher = stronger preferential binding
# Protocol: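 Protein binding microarray (universal PBM chip covering all 10-mers in fixed probe flanks) with chemically synthesized human Max(13-93) bHLH-LZ analogs (not full-length Max) bearing noncanonical residues (hArg, Tha, Aib, Nle at 65) and aromatic Cys staples. Read-out per 8-mer (and its reverse complement): E-score (rank-based enrichment, -0.5 to 0.5) and Z-score of median probe intensity.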
row,Sequence,PBM 8-mer E-score
1,GTTCTCGA,0.0864 ± 0.12
2,ATCTTACG,-0.013 ± 0.042
3,ATTAAAGC,0.133 ± 0.061
4,ACGCATGA,0.127 ± 0.021
5,CGCTAGTA,-0.0479 ± 0.0027
6,CCGTTAGC,-0.112 ± 0.12
7,CACGTGGG,0.4865 ± 0.00015
8,AAGACAAT,0.228 ± 0.075
9,GCATGTAC,0.197 ± 0.093
10,CCTCGCGA,-0.00258 ± 0.05
11,GCATAATA,0.195 ± 0.12
12,AACCATGA,0.145 ± 0.028
13,AACACGTA,0.189 ± 0.04
14,GCTACTTA,0.0733 ± 0.061
15,ATGCACAA,0.14 ± 0.051
16,CTGAAGCC,-0.13 ± 0.039
17,GATGAATC,-0.0452 ± 0.013
18,AATTAGTC,-0.027 ± 0.071
19,AATGCAAT,0.237 ± 0.029
20,CGGACGAG,-0.203 ± 0.017
21,CAACGCAG,-0.158 ± 0.021
22,GATCAACA,-0.0789 ± 0.16
23,CTCATAGC,-0.112 ± 0.12
24,CACATGGC,0.343 ± 0.039
25,GCGTCGAA,0.00213 ± 0.017

row,Sequence,PBM 8-mer E-score
1,CATGCTAC,0.0659 ± 0.14
2,AAGAAATG,0.101 ± 0.04
3,GCACGCGC,0.171 ± 0.025
4,TCTGAAGA,-0.204 ± 0.095
5,CAAACAAA,0.0821 ± 0.1
6,ATGTTATA,0.235 ± 0.069
7,CATCATGA,0.0797 ± 0.1
8,GGCATCCA,-0.0611 ± 0.057
9,AGGTTTAA,0.0368 ± 0.0029
10,AAACTACC,0.0484 ± 0.067
11,CGCAAGCA,0.1148 ± 0.001
12,CTACTAAC,0.279 ± 0.095
13,CCAAACAC,0.242 ± 0.076
14,GCATTTTA,0.16 ± 0.072
15,GGGGACAA,-0.00341 ± 0.1
16,CCGTGATA,-0.0612 ± 0.11
17,AGTAGAAA,0.184 ± 0.098
18,ACCTATTG,0.157 ± 0.01
19,ACAATACC,0.249 ± 0.069
20,CGCATGCC,0.141 ± 0.068
21,CGTAGCGC,-0.0505 ± 0.038
22,ACCTAATG,0.00028 ± 0.0032
23,AAACGCAG,-0.069 ± 0.017
24,ACATAAAA,0.192 ± 0.085
25,GTGTGCCA,-0.0682 ± 0.094

row,Sequence,PBM 8-mer E-score
1,AAGCATGT,0.277 ± 0.024
2,AATGATAG,0.166 ± 0.08
3,ATAGCGAG,-0.0262 ± 0.05
4,CACGTGGC,0.4858 ± 0.0018
5,TGCGTTAA,-0.0126 ± 0.025
6,CACGCGGG,0.224 ± 0.044
7,AAAACCTT,0.0888 ± 0.07
8,CGGATGAC,0.00616 ± 0.15
9,GATTAATA,0.266 ± 0.022
10,CTAATCCC,0.144 ± 0.024
11,ATCACGCC,0.0823 ± 0.14
12,CTTTAAGA,0.0629 ± 0.086
13,AATCAACA,0.283 ± 0.051
14,AACACGCA,0.134 ± 0.0072
15,AAAACACG,0.193 ± 0.049
16,CACTTCTC,0.0461 ± 0.0024
17,TCAAAGGA,0.0761 ± 0.07
18,CATGGGGG,0.0813 ± 0.1
19,ATCCACAA,0.0288 ± 0.05
20,CGTGTGCC,0.146 ± 0.14
21,CATGTGGC,0.3003 ± 0.0019
22,ATGCACGC,0.26 ± 0.026
23,CCCGCCCG,0.025 ± 0.078
24,CACCACCA,-0.0146 ± 0.046
25,GAGAAATA,0.0631 ± 0.15

row,Sequence,PBM 8-mer E-score
1,AGCACGCG,0.258 ± 0.035
2,ATAAATTA,0.324 ± 0.038
3,GAGTCTTA,-0.0474 ± 0.024
4,ATTTTGTG,0.145 ± 0.021
5,ATCATAAA,0.142 ± 0.15
6,ATCATCAA,-0.0899 ± 0.0026
7,AAATATAC,0.199 ± 0.028
8,CCCGCGCC,-0.134 ± 0.14
9,AAAATGAC,0.174 ± 0.013
10,ATGCTTTC,0.174 ± 0.051
11,AATATTAC,0.228 ± 0.029
12,AAGACGGA,-0.127 ± 0.033
13,CCTTCTCA,0.0588 ± 0.1
14,CTGTTAAC,-0.00712 ± 0.14
15,CAAGAACA,0.0399 ± 0.038
16,ACTAATAA,0.182 ± 0.058
17,TAATTATA,0.264 ± 0.11
18,AAGCTGGA,-0.0702 ± 0.12
19,GAAATCCA,-0.0865 ± 0.057
20,CCGGCACG,-0.00989 ± 0.099
21,ACGCCTTA,-0.0494 ± 0.025
22,TAGTCCCA,-0.054 ± 0.018
23,AGCCACAT,0.0887 ± 0.052
24,CCCGGTAA,-0.114 ± 0.034
25,AAATGTAA,0.0766 ± 0.017

row,Sequence,PBM 8-mer E-score
1,GATAAAAA,0.242 ± 0.021
2,ACGTGTCA,0.3263 ± 0.0031
3,ACCATGCA,0.221 ± 0.0057
4,ATATATTA,0.256 ± 0.08
5,GTGAACAA,0.114 ± 0.0024
6,ATATTAGG,0.244 ± 0.036
7,AAATTACG,0.0856 ± 0.02
8,CTTTTCTA,0.0691 ± 0.035
9,CCATATCA,0.0654 ± 0.064
10,GGTGTGTA,0.0087 ± 0.0056
11,AAAGCGGT,0.0199 ± 0.011
12,AGTGACCA,-0.0103 ± 0.17
13,CCAACGTC,-0.0188 ± 0.032
14,AATAACAA,0.264 ± 0.018
15,TAATCACA,0.201 ± 0.049
16,ATCTTCAG,0.0326 ± 0.1
17,AATGTGGC,0.0312 ± 0.0053
18,AATTACAT,0.135 ± 0.0071
19,CCGCACAA,-0.0967 ± 0.091
20,CTTGCCCC,-0.0869 ± 0.1
21,CACGTGCA,0.4864 ± 0.0015
22,AACGCGGA,-0.0101 ± 0.013
23,ATAACGTC,0.136 ± 0.042
24,ACGTGATG,0.281 ± 0.036
25,AACACATG,0.368 ± 0.0069

row,Sequence,PBM 8-mer E-score
1,GCGTGCTA,0.197 ± 0.0073
2,AACAGGTC,-0.0763 ± 0.049
3,ACTGCAGT,-0.0688 ± 0.15
4,CTATGTAA,-0.0284 ± 0.05
5,GAGGATGC,-0.0499 ± 0.029
6,ACAGTATC,0.235 ± 0.0095
7,AATATACT,0.104 ± 0.069
8,TCGTGACA,0.0356 ± 0.012
9,TCAACTCA,-0.088 ± 0.024
10,GGCTGGCA,-0.311 ± 0.1
11,CCACGTTC,0.0954 ± 0.045
12,CACATGCC,0.258 ± 0.024
13,GTATAAAA,0.2289 ± 0.0018
14,AAACTATA,0.144 ± 0.062
15,ACATGTCG,0.14 ± 0.052
16,AGAAGAAA,-0.0012 ± 0.042
17,ACATATCA,0.252 ± 0.013
18,AATGCGAA,0.03 ± 0.03
19,CCTGGCCG,-0.194 ± 0.086
20,AGATTATG,-0.178 ± 0.043
21,GTTAGAGA,-0.0703 ± 0.011
22,CATGTATA,0.24379 ± 0.00015
23,GAAGGTAC,-0.096 ± 0.22
24,GTGGGATA,0.163 ± 0.018
25,ACGTGGCC,0.247 ± 0.0096

row,Sequence,PBM 8-mer E-score
1,AGCGGAGG,-0.124 ± 0.11
2,CCAAACAG,-0.0488 ± 0.037
3,CAAAATAA,0.239 ± 0.012
4,GAGCATGA,0.205 ± 0.03
5,AATACGGT,-0.059 ± 0.026
6,AGTGGAGG,0.0658 ± 0.0029
7,CCCATGTA,0.0146 ± 0.049
8,CCGTAGCC,-0.216 ± 0.071
9,CATTCTAC,0.0976 ± 0.045
10,CGACATGC,0.18 ± 0.013
11,GTATATAA,0.102 ± 0.091
12,ATATATAG,0.182 ± 0.041
13,AAAATATA,0.254 ± 0.032
14,ACTGTGCA,-0.0882 ± 0.057
15,ACGCGTAA,0.105 ± 0.048
16,GACGTGAC,-0.0117 ± 0.088
17,GTGCTGGA,-0.0429 ± 0.077
18,CCTTTTCA,0.245 ± 0.15
19,CGAATCTA,-0.0418 ± 0.067
20,GATGTGTA,-0.0106 ± 0.19
21,AGATAACC,0.0122 ± 0.027
22,CGTGTGTA,0.24 ± 0.067
